In publication PMC5700166:
Positions count from the first letter of the chain named.

Experiments:
Assay in all cases: protein-binding microarray (PBM); PBM: ~300 nM protein, 6 mM HEPES pH 7.8, 80 mM KCl, 0.5 mM EDTA, 0.5 mM EGTA, 6% glycerol, 35 ng/ul poly-dIdC, 1% milk, 1 h, room temperature; Ap Aiptasia and Nv Nematostella (sea anemones) / Co Capsaspora / Aq Amphimedon (sponge) / Dm Drosophila / Hu human; RHD is the Rel homology domain; high values mean tight binding
Details in all cases: dsDNA, one strand shown
[1] = target: T1, GST-Ap-NF-kB RHD (Exaiptasia pallida (Aiptasia), UniProt A0A913YAJ5 2-422)
T1 sequence: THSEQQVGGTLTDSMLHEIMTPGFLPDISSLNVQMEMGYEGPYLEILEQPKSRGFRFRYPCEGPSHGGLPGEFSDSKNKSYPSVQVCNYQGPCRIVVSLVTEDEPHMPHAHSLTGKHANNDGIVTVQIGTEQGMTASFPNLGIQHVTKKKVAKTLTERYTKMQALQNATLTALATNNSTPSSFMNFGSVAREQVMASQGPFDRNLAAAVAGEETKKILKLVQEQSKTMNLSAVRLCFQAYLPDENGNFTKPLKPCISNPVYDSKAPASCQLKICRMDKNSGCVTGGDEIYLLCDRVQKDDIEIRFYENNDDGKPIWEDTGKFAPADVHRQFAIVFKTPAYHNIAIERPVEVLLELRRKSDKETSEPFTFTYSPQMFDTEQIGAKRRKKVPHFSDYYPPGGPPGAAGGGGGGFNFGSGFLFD

[2] = target: T2, GST-Nv-NF-kB (Cys allele) (Nematostella vectensis, UniProt E5G601 2-411)
T2 sequence: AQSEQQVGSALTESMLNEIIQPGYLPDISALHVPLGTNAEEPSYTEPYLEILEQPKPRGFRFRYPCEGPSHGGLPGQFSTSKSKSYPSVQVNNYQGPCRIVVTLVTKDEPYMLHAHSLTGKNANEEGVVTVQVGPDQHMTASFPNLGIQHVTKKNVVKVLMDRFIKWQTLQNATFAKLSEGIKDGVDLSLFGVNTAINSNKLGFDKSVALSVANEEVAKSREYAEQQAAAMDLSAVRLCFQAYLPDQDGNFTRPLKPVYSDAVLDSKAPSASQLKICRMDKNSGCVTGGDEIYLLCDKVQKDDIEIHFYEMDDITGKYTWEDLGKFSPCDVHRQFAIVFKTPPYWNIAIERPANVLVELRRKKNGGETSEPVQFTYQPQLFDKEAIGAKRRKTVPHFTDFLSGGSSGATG

[3] = target: T3, GST-Nv-NF-kB (Ser allele) (Nematostella vectensis, UniProt A7UNT2 2-411)
T3 sequence: T2 sequence with Q21R, C66S, S207N, E215Q, V217A, E225K, A268E, D399E

[4] = target: T4, GST-Co-NF-kB (Capsaspora owczarzaki, UniProt F1ARL5 200-546)
T4 sequence: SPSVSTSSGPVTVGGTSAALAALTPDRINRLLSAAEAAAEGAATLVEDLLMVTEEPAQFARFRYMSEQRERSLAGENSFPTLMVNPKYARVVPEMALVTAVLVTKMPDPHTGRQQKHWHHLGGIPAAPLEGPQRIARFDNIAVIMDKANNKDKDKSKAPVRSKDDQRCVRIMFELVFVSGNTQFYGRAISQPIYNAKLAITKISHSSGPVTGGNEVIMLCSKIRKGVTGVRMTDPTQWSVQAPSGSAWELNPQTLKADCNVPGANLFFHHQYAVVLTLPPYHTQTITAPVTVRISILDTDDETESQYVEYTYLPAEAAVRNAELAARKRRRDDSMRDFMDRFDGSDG

[5] = target: T5, GST-Dm-Relish (Drosophila melanogaster, UniProt Q94527 99-473)
T5 sequence: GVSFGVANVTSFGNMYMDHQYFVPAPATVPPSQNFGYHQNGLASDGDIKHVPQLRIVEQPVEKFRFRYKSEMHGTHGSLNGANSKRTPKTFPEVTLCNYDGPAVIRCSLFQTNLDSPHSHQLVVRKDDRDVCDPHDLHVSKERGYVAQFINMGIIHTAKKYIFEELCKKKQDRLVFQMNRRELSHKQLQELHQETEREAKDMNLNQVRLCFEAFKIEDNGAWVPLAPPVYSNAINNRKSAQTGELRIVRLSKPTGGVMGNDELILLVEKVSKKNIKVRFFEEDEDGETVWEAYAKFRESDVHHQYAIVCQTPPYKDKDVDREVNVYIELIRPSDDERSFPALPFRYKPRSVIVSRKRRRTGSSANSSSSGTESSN

[6] = target: T6, GST-Aq-NF-kB (Amphimedon queenslandica, UniProt A9Y5G7 2-389)
T6 sequence: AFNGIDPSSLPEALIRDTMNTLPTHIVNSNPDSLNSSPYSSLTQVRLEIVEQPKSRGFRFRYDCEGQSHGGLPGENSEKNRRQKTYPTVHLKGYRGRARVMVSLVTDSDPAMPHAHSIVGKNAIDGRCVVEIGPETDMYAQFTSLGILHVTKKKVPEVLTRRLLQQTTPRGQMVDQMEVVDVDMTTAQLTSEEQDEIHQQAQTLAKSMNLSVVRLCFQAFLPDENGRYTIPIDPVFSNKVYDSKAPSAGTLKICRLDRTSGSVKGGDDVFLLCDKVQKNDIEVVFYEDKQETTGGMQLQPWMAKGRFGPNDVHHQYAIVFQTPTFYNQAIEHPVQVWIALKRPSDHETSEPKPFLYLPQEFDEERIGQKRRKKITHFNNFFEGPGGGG

[7] = target: GST-Hu-p50 (Homo sapiens, UniProt P19838 7-356)
Sequence of GST-Hu-p50 (P19838 7-356): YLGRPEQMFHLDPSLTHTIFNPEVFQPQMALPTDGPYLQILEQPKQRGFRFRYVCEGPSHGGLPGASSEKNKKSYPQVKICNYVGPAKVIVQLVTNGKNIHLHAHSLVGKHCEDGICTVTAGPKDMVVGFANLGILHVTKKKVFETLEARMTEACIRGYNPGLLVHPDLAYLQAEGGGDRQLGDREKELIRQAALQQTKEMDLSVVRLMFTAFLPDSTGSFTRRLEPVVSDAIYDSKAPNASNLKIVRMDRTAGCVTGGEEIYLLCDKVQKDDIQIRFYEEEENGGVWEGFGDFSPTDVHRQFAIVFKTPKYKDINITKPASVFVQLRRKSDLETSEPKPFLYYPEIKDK

Sequence	binding signal [1]	binding signal [2]	binding signal [3]	binding signal [4]	binding signal [5]	binding signal [6]	binding signal [7]
CCGATTAACATCAGGGAAACTAATGATGTTAATCGGGTCTTGATTCGCTTGACGCTGCTG	2.58 z-score	3.94 z-score	4.37 z-score	3.69 z-score	1.22 z-score	3.45 z-score	2.79 z-score
CCGATTAACATCAAAACTTCCCCTGATGTTAATCGGGTCTTGATTCGCTTGACGCTGCTG	8.71 z-score	10.4 z-score	12.1 z-score	9.44 z-score	8.98 z-score	8.18 z-score	7.33 z-score
CCGATTAACATCAAAAATACCCTTGATGTTAATCGGGTCTTGATTCGCTTGACGCTGCTG	5.7 z-score	9.05 z-score	7.74 z-score	1.68 z-score	7.04 z-score	7.5 z-score	6.41 z-score
CCGATTAACATCAGATAATCCCCTGATGTTAATCGGGTCTTGATTCGCTTGACGCTGCTG	8.1 z-score	8.93 z-score	9.43 z-score	4.09 z-score	6.59 z-score	7.45 z-score	6.48 z-score
CCGATTAACATCAACATTTCCCCTGATGTTAATCGGGTCTTGATTCGCTTGACGCTGCTG	6.31 z-score	8.45 z-score	11.6 z-score	8.45 z-score	3.46 z-score	5.86 z-score	6.35 z-score
CCGATTAACATCAGGGGAACAACTGATGTTAATCGGGTCTTGATTCGCTTGACGCTGCTG	5.15 z-score	4.83 z-score	5.57 z-score	5.75 z-score	8.64 z-score	5.43 z-score	3.48 z-score
CCGATTAACATCACGGGTATTCCTGATGTTAATCGGGTCTTGATTCGCTTGACGCTGCTG	4.85 z-score	5.05 z-score	3.76 z-score	1.3 z-score	6.78 z-score	5.48 z-score	3.53 z-score
CCGATTAACATCAGGGGGAAACCTGATGTTAATCGGGTCTTGATTCGCTTGACGCTGCTG	8.24 z-score	8.06 z-score	9.71 z-score	9.35 z-score	7.54 z-score	7.94 z-score	7.23 z-score
CCGATTAACATCAGGATACCCCCTGATGTTAATCGGGTCTTGATTCGCTTGACGCTGCTG	7.7 z-score	4.68 z-score	4.35 z-score	4.59 z-score	5.79 z-score	6.35 z-score	5.02 z-score
CCGATTAACATCAAAATCCCCCCTGATGTTAATCGGGTCTTGATTCGCTTGACGCTGCTG	10.4 z-score	9.21 z-score	10.9 z-score	8.91 z-score	9.53 z-score	8.11 z-score	7.61 z-score
CCGATTAACATCAGATCTCCCCCTGATGTTAATCGGGTCTTGATTCGCTTGACGCTGCTG	6.98 z-score	5.31 z-score	6.01 z-score	8.07 z-score	2.64 z-score	4.88 z-score	5.76 z-score
CCGATTAACATCACACATCCCCCTGATGTTAATCGGGTCTTGATTCGCTTGACGCTGCTG	4.83 z-score	4.4 z-score	5.41 z-score	4.17 z-score	3.19 z-score	3.87 z-score	4.48 z-score
CCGATTAACATCAAGGGAATTTCTGATGTTAATCGGGTCTTGATTCGCTTGACGCTGCTG	6.34 z-score	8.61 z-score	8.46 z-score	4.25 z-score	5.45 z-score	7.24 z-score	5.75 z-score
CCGATTAACATCAAACTCCCCCTTGATGTTAATCGGGTCTTGATTCGCTTGACGCTGCTG	8.05 z-score	6.74 z-score	8.38 z-score	6.26 z-score	6.54 z-score	6.59 z-score	7.29 z-score
CCGATTAACATCAGGGGATTACCTGATGTTAATCGGGTCTTGATTCGCTTGACGCTGCTG	9.27 z-score	10.5 z-score	9.69 z-score	3.93 z-score	9.7 z-score	9.77 z-score	6.76 z-score
CCGATTAACATCACAACTTTCCCTGATGTTAATCGGGTCTTGATTCGCTTGACGCTGCTG	3.73 z-score	5.95 z-score	6.13 z-score	4.34 z-score	2.04 z-score	5.94 z-score	4.21 z-score
CCGATTAACATCAAAAAGCCCCCTGATGTTAATCGGGTCTTGATTCGCTTGACGCTGCTG	7.94 z-score	9.31 z-score	7.92 z-score	3.86 z-score	9.41 z-score	8.57 z-score	7.23 z-score
CCGATTAACATCAGATACTCCCCTGATGTTAATCGGGTCTTGATTCGCTTGACGCTGCTG	5.47 z-score	4.28 z-score	4.21 z-score	4.31 z-score	1.86 z-score	4.46 z-score	3.57 z-score
CCGATTAACATCAGGAATCCCCATGATGTTAATCGGGTCTTGATTCGCTTGACGCTGCTG	8.61 z-score	8.08 z-score	7.76 z-score	3.4 z-score	9.13 z-score	6.35 z-score	6.22 z-score
CCGATTAACATCAAAAGTCCCCTTGATGTTAATCGGGTCTTGATTCGCTTGACGCTGCTG	8.69 z-score	9.23 z-score	8.99 z-score	3.35 z-score	9.45 z-score	7.89 z-score	7.27 z-score
CCGATTAACATCAGGGGGGATTATGATGTTAATCGGGTCTTGATTCGCTTGACGCTGCTG	8.28 z-score	6.89 z-score	7.27 z-score	7.08 z-score	6.91 z-score	6.21 z-score	6.82 z-score
CCGATTAACATCAGGGAATCCCATGATGTTAATCGGGTCTTGATTCGCTTGACGCTGCTG	5.36 z-score	4.92 z-score	4.14 z-score	2.97 z-score	10.4 z-score	6.45 z-score	4.13 z-score
CCGATTAACATCAGGGAAATCCATGATGTTAATCGGGTCTTGATTCGCTTGACGCTGCTG	4.11 z-score	5.43 z-score	5.07 z-score	3.28 z-score	5.65 z-score	5.63 z-score	3.96 z-score
CCGATTAACATCAGACTTTTCCCTGATGTTAATCGGGTCTTGATTCGCTTGACGCTGCTG	2.88 z-score	4.94 z-score	5.24 z-score	4.28 z-score	1.62 z-score	4.8 z-score	3.13 z-score
